# Data from PubChem BioAssay AID2331 (The Scripps Research Institute Molecular Screening Center, 2010).
# The list shows a part of the results. The source made the active and inactive calls. No stated cut-off is given here; in the data, active means inhibition above about 9.5%; inactive means the rest.
# Target: Serine/threonine-protein phosphatase 5 (Homo sapiens) (UniProt P53041)
# Test: inhibition of human PPP5C phosphatase activity – biochemical, fluorescence, confirmation (AID 2331)
# Conditions: Purified PP5, fluorogenic phosphatase substrate, at 6.7 µM, hits give high values
# Serine/threonine-protein phosphatase 5 (Homo sapiens), sequence (P53041 whole entry, looked up): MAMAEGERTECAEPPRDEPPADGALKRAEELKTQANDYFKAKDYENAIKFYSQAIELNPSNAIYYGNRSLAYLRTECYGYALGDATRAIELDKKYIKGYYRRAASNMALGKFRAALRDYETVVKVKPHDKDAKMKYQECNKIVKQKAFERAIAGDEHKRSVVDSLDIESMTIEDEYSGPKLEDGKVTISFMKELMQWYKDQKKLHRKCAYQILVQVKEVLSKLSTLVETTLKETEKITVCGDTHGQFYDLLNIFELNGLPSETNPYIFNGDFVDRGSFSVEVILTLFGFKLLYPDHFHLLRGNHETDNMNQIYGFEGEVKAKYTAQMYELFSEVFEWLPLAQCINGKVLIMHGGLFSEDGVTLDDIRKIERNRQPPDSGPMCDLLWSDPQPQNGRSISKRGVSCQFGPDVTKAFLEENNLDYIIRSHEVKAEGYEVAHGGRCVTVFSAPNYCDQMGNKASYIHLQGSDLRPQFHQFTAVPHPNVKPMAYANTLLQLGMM
row,SMILES,inhibition
1,CNC(=S)NNC(=O)c1oc2nc(-c3ccccc3)cc(-c3ccco3)c2c1N,-5.36% (inactive)
2,COCCN1C=C2C(=O)C(C)(OC(=O)C3CCCC3)C(=O)C=C2C=C1c1ccsc1 (stereo not drawn),43.5% (active)
3,CCN1CCN(CCNC(=O)c2ccc(/C=C3/Sc4ccccc4N(Cc4cccc(C)c4)C3=O)cc2)CC1,1.06% (inactive)
